The values below come from PubChem BioAssay (NCI).

The panel holds about 83,000 compounds, 20% with a hit somewhere; the sample as a whole holds those more often.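 Plates (96-well) were seeded with cells, treated with compound at one concentration, and incubated for 48 hours before percent growth was determined.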 Activity calls are given as the source filed them. How the source made its calls: active means growth percent below 10; inactive means the rest.

Common to all, as to test: NCI-60 one-dose screen, 48 h (100 = growth as untreated, 0 = no growth, -100 = all killed)
Assay [1] deals with HOP-92 NSCLC. The note with it: 10 µM unless noted.
Assay [2] has as its system NCI-H522 lung. The note with it: 10 µM unless noted.
The subject of assay [3] is MALME-3M melanoma. Conditions: 10 µM unless noted.
In assay [4] the test system is RXF 393 renal. Conditions: 10 µM unless noted.
Assay [5] deals with M14 melanoma. The note with it: 10 µM unless noted.
The test system of assay [6] is U251 CNS. The note with it: 10 µM unless noted.
For assay [7], the system named is EKVX NSCLC. The note with it: 10 µM unless noted.
Assay [8] relates to TK-10 renal. The note with it: 10 µM unless noted.
Assay [9] concerns CAKI-1 renal. Conditions: 10 µM unless noted.
Assay [10] relates to CCRF-CEM leukemia. Conditions: 10 µM unless noted.
Assay [11] relates to SR leukemia. Conditions: 10 µM.
Assay [12] relates to RPMI-8226 leukemia. The note with it: 10 µM unless noted.
The subject of assay [13] is BT-549 breast. Conditions: 10 µM.
The subject of assay [14] is SW-620 colon. Conditions: 10 µM unless noted.
For assay [15], the system named is HCT-116 colon. Conditions: 10 µM unless noted.
Assay [16] has as its system COLO 205 colon. Conditions: 10 µM.
In assay [17] the test system is MOLT-4 leukemia. The note with it: 10 µM.
Assay [18] has as its system SK-OV-3 ovarian. The note with it: 10 µM unless noted.
Assay [19] relates to LOX IMVI melanoma. Conditions: 10 µM unless noted.

For `CCN(CC)CCOc1c(C(C)C)cccc1C(C)C`, the growth was 106% (inactive) in [1]; 93.3% (inactive) in assay [2]; 107% (inactive) in [3]; 112% (inactive) in assay [4]; 99.2% (inactive) in [5]; 98.6% (inactive) in assay [6]. Besides, the growth is 96.5% (inactive) in assay [7]; 110% (inactive) in assay [8]; 89.8% (inactive) in assay [9]; 102% (inactive) in [10]; -1.29% (active) in assay [11]; 103% (inactive) in assay [12]. Further, the growth in [13] is 123% (inactive); in [14], 106% (inactive); in assay [15] it was 95.2% (inactive).
Take `CC(=O)N(C)C1=Nc2ccc(Cl)cc2C(c2ccccc2)=[N+]([O-])C1`: the growth was 92.5% (inactive) in assay [1]; 105% (inactive) in assay [16]; 121% (inactive) in [3]; 109% (inactive) in [4]; 114% (inactive) in [5]; 111% (inactive) in assay [6]. Further, the growth in assay [7] was 115% (inactive); in [8] it was 102% (inactive); in assay [9], 99.8% (inactive); in assay [10] it was 125% (inactive); in [17], 101% (inactive); in [11] it was 86.1% (inactive). Also, the growth in [12] was 113% (inactive); in assay [18], 102% (inactive); in assay [13], 106% (inactive); in assay [14], 107% (inactive); in assay [15] it was 99.3% (inactive).
As to `COc1ccc(C(c2ccc(OC)cc2)C(Cl)(Cl)Cl)cc1`, the growth in assay [1] is 63.9% (inactive); in [2] it was 60% (inactive); in [3] it was 91.8% (inactive); in assay [4] it was 73.4% (inactive); in [5], 84.5% (inactive); in assay [6], 90.4% (inactive). The growth in assay [9] is 68.4% (inactive); in assay [10], 55.6% (inactive); in [17] it was 85.8% (inactive); in assay [11], 71.8% (inactive); in assay [12], 71.5% (inactive); in assay [18], 96.2% (inactive). The growth in [13] was 110% (inactive); in assay [14], 89.4% (inactive); in [15], 61.8% (inactive).
Turning to `C[C@]12CCc3sc(-c4ccc(Cl)cc4)nc3C1=CC[C@@H]1[C@@H]2CC[C@]2(C)C(=O)CC[C@@H]12`, the growth in [1] was 98.6% (inactive); in [16] it was 97.2% (inactive); in assay [3], 75% (inactive); in assay [4], -36.9% (active); in assay [5], 97.6% (inactive); in [6], 36.7% (inactive). Further, the growth is 55.1% (inactive) in assay [19]; 72.3% (inactive) in assay [7]; 67.7% (inactive) in assay [9]; 14.5% (inactive) in assay [10]; 8.47% (active) in assay [17]; 10.9% (inactive) in assay [11]. Moreover, the growth was -17.8% (active) in [12]; 79.2% (inactive) in assay [18]; 60.6% (inactive) in assay [13]; 22.9% (inactive) in [14]; 52.3% (inactive) in assay [15].
Turning to `O=C1NC(=O)C(=Cc2cn(Cc3ccccc3)c3ccccc23)C(=O)N1`, the growth in [1] is 79.3% (inactive); in assay [2], 102% (inactive); in [16], 18.3% (inactive); in assay [3] it was 109% (inactive); in assay [4] it was 86.9% (inactive); in assay [5], 99.5% (inactive). The growth was 84.1% (inactive) in assay [6]; 83.4% (inactive) in [19]; 28.8% (inactive) in assay [8]; 98.1% (inactive) in assay [10]; 132% (inactive) in [17]; 71.4% (inactive) in assay [11]. The growth in assay [12] was 75.7% (inactive); in assay [18], 53.2% (inactive); in assay [14], 83.6% (inactive); in [15] it was 86.1% (inactive).
As to `CC(=O)[O][Hg][c]1ccccc1`, the growth in assay [1] was -94.7% (active); in assay [2] it was -32.8% (active); in assay [3] it was -88% (active); in assay [4], -92% (active); in assay [7], -35.7% (active); in assay [8] it was -94.7% (active). In addition, the growth in assay [9] is -69.7% (active); in [10], 0.0979% (active); in assay [17] it was -10.9% (active); in assay [11] it was -31.3% (active); in [12], 10.1% (inactive); in [18] it was -5.18% (active). Also, the growth in assay [13] is -96.7% (active); in assay [14], -92.9% (active); in [15] it was -88% (active).
As for `COc1ccc(C2SCC(=O)Nc3c2c(C)nn3-c2nc3ccc(C)cc3s2)cc1O` (centres undefined), the growth in assay [1] is 28.9% (inactive); in [2], 1.68% (active); in [16], 35.1% (inactive); in assay [3] it was 43.5% (inactive); in assay [4] it was 50.2% (inactive); in assay [6], 31.3% (inactive). In addition, the growth is 36.9% (inactive) in [19]; 71.6% (inactive) in assay [8]; 31.1% (inactive) in assay [9]; 27.6% (inactive) in assay [10]; 18.2% (inactive) in assay [17]; 9.81% (active) in assay [11]. Further, the growth in [12] is 38.8% (inactive); in [18] it was 44.2% (inactive); in [14] it was 28.1% (inactive); in assay [15], 34.1% (inactive).
As to `O=[N+]([O-])c1ccc(/C=C/C=C/c2ccc(S(=O)(=O)F)cc2)c(Cl)c1`, the growth in assay [1] was 86.1% (inactive); in assay [2] it was 83.8% (inactive); in assay [3], 102% (inactive); in assay [4], 92.2% (inactive); in assay [5] it was 100% (inactive); in assay [6] it was 96.2% (inactive). Also, the growth in [19] is 102% (inactive); in assay [8], 108% (inactive); in assay [9], 98.3% (inactive); in assay [10] it was 85.8% (inactive); in assay [17], 84.1% (inactive); in assay [11], 77.9% (inactive). In addition, the growth in assay [12] is 93.4% (inactive); in [18], 98% (inactive); in assay [13], 100% (inactive); in assay [14], 104% (inactive); in [15], 106% (inactive).
Consider `CCCCCCCCCCCCOc1ccc(C(=O)Oc2ccc(CSP3(=O)OCC4OC(n5cnc6c(N)ncnc65)C(F)C4OP(=O)(O)OCC4OC(n5ccc(=O)[nH]c5=O)C(F)C4O3)cc2)cc1` (centres undefined), for which the growth is 86.9% (inactive) in assay [1]; 69.4% (inactive) in assay [2]; 114% (inactive) in assay [3]; 60.8% (inactive) in [4]; 109% (inactive) in assay [6]; 85.9% (inactive) in assay [19]. For the same compound, the growth is 107% (inactive) in assay [7]; 77.5% (inactive) in assay [8]; 68.3% (inactive) in assay [10]; 68.3% (inactive) in assay [17]; 25.1% (inactive) in [11]; 72.2% (inactive) in assay [12]. In addition, the growth was 110% (inactive) in assay [18], 81.6% (inactive) in assay [13], 118% (inactive) in assay [14] and 83.2% (inactive) in assay [15].
